Of roughly 7,900 targets only a part is listed; those with a hit were picked by preference. About 0.6% of all pairs of compound and target were hits.
What was measured:
Experiment in all cases: log2 fold change, soluble protein after heating vs DMSO (PISA); higher = thermal stabilisation; K562 cells, 10 uM, 30 min; active = over 0.2 and 3.5 SD of the protein, either way, in both replicates (recomputed)
bafetinib = compound: Cc1ccc(NC(=O)c2ccc(CN3CC[C@H](N(C)C)C3)c(C(F)(F)F)c2)cc1Nc1nccc(-c2cncnc2)n1 [bafetinib]
Method in brief: (§1)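 K562 cells at 2×10^6 cells/mL were given 10 μM compound for 30 min. Aliquots then went through 3 min of heating across 48°C-58°C, were pooled, and were extracted in PBS with 0.5% NP-40 at 4°C, and the supernatant after 21,000xg for 90 min was quantified by TMTpro 16plex LC-MS/MS with channel sums equalised. Thermal stability relative to control samples, from duplicates, is given as log2 fold change.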

[1] = compound: Cc1cccc(CC(=O)N2CCc3c2ccc(-c2cn(C)c4ncnc(N)c24)c3F)n1
Method in brief: as §1

nilotinib = compound: Cc1cn(-c2cc(NC(=O)c3ccc(C)c(Nc4nccc(-c5cccnc5)n4)c3)cc(C(F)(F)F)c2)cn1 [nilotinib]
Method in brief: as §1

[2] = compound: Cc1nc(Nc2n[nH]c3c2CN(C(=O)N[C@H](CN(C)C)c2ccccc2)C3(C)C)c2sccc2n1
Method in brief: as §1

dasatinib = compound: Cc1nc(Nc2ncc(C(=O)Nc3c(C)cccc3Cl)s2)cc(N2CCN(CCO)CC2)n1 [dasatinib]
Method in brief: as §1

[3] = compound: Cc1ncc(-c2ccnc(Nc3ccc(S(C)(=O)=O)cc3)n2)n1C(C)C
Method in brief: as §1

[4] = compound: Cn1cc(-c2ccc3c(c2)CCN3C(=O)Cc2cccc(C(F)(F)F)c2)c2c(N)ncnc21
Method in brief: as §1

[5] = compound: Cn1cc(-c2ccc3nnc(C(F)(F)c4ccc5ncccc5c4)n3n2)cn1
Method in brief: as §1

tipifarnib = compound: Cn1cncc1[C@@](N)(c1ccc(Cl)cc1)c1ccc2c(c1)c(-c1cccc(Cl)c1)cc(=O)n2C [tipifarnib]
Method in brief: as §1

mubritinib = compound: FC(F)(F)c1ccc(/C=C/c2nc(COc3ccc(CCCCn4ccnn4)cc3)co2)cc1 [mubritinib]
Method in brief: as §1

[6] = compound: NC(=O)Nc1cc(-c2cccc(F)c2)sc1C(=O)N[C@H]1CCCNC1
Method in brief: as §1

[7] = compound: NC(=O)c1cnc(N[C@@H]2CCCC[C@@H]2N)nc1Nc1cccc(-n2nccn2)c1
Method in brief: as §1

[8] = compound: NC1(c2ccc(-c3nc4ccn5c(=O)[nH]nc5c4cc3-c3ccccc3)cc2)CCC1
Method in brief: as §1

[9] = compound: NCC(=O)Nc1ccc(-n2nc(C(F)(F)F)cc2-c2ccc3c(ccc4ccccc43)c2)cc1
Method in brief: as §1

entinostat = compound: Nc1ccccc1NC(=O)c1ccc(CNC(=O)OCc2cccnc2)cc1 [entinostat]
Method in brief: as §1

vorinostat = compound: O=C(CCCCCCC(=O)Nc1ccccc1)NO [vorinostat]
Method in brief: as §1

citarinostat = compound: O=C(CCCCCCNC(=O)c1cnc(N(c2ccccc2)c2ccccc2Cl)nc1)NO [citarinostat]
Method in brief: as §1

silmitasertib = compound: O=C(O)c1ccc2c(c1)nc(Nc1cccc(Cl)c1)c1ccncc12 [silmitasertib]
Method in brief: as §1

[10] = compound: O=C1NC(=O)C(c2cnc3ccccn23)=C1c1cn2c3c(cc(F)cc13)CN(C(=O)N1CCCCC1)CC2
Method in brief: as §1

[11] = compound: c1cc(OCCN2CCCCC2)cc(-c2n[nH]c3ccc(-c4nnc[nH]4)cc23)c1
Method in brief: as §1

Measured: log2 fold change

ERLIN1 (UniProt O75477)
UniProt O75477, sequence (O75477 whole entry, looked up): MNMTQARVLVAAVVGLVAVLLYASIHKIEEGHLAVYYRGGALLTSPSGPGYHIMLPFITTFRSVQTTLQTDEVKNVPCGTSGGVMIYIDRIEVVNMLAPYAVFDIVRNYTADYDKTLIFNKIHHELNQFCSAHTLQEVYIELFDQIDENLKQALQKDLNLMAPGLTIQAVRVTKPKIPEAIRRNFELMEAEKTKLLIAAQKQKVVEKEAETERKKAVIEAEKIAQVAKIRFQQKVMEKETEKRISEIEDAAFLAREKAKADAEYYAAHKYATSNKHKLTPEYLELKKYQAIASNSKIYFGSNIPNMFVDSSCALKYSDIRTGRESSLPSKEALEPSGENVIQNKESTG
inactive: bafetinib 0.041 | [1] 0.094 | nilotinib -0.153 | [2] 0.032 | dasatinib -0.031 | [3] 0.004 | [4] -0.11 | [5] 0.002 | tipifarnib 0.026 | mubritinib -0.053 | [6] 0.083 | [7] -0.068 | [8] -0.066 | [9] -0.043 | entinostat 0.111 | vorinostat 0.074 | citarinostat -0.01 | silmitasertib -0.009 | [10] 0.084 | [11] -0.045

DENND10 (UniProt Q8TCE6)
UniProt Q8TCE6, sequence (Q8TCE6 whole entry, looked up): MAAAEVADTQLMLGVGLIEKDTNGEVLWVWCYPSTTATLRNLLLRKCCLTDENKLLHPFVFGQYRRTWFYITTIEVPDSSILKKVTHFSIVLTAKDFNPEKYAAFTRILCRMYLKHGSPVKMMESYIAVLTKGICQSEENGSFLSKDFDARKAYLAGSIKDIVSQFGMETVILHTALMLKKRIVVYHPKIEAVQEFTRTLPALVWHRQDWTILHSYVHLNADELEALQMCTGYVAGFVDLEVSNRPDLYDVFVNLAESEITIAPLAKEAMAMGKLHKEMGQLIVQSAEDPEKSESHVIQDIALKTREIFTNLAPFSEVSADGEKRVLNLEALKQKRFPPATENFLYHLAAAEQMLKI
inactive: bafetinib 0.033 | nilotinib -0.266 | [2] -0.032 | dasatinib -0.129 | [3] -0.353 | [4] -0.131 | [5] -0.064 | tipifarnib 0.034 | mubritinib 0.077 | [6] 0.018 | [7] 0 | [8] -0.089 | [9] -0.069 | entinostat -0.076 | citarinostat 0.07 | silmitasertib 0.037 | [10] 0.073 | [11] 0.054

FAM160B1 (UniProt Q5W0V3)
UniProt Q5W0V3, sequence (Q5W0V3 whole entry, looked up): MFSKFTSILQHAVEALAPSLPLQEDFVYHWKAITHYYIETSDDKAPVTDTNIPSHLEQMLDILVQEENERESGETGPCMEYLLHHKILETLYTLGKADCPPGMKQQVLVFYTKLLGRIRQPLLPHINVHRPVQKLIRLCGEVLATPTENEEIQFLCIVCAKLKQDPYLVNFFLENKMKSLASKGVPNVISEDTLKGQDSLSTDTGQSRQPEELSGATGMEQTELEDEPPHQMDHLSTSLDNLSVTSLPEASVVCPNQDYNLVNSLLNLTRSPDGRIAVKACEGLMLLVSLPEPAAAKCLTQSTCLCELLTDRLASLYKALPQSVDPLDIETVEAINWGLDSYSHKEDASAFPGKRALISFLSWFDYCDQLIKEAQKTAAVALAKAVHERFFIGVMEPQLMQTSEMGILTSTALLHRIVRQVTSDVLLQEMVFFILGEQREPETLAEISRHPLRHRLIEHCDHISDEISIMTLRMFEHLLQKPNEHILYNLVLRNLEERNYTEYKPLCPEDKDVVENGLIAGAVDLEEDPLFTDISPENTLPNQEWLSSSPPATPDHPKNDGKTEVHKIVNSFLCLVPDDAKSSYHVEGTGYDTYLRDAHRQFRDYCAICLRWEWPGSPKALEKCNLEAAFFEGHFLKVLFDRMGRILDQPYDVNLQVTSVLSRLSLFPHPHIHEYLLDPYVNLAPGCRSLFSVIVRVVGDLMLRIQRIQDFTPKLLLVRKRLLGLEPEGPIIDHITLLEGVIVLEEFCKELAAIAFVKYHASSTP
active: [8] -0.211
inactive: bafetinib -0.018 | [1] 0.023 | nilotinib -0.032 | [2] -0.049 | dasatinib -0.082 | [3] -0.014 | [4] -0.053 | [5] -0.039 | tipifarnib 0.115 | mubritinib 0.023 | [6] 0.04 | [7] -0.038 | [9] -0.043 | entinostat 0.026 | vorinostat 0.139 | citarinostat 0.069 | silmitasertib -0.026 | [10] -0.064 | [11] 0

DNAH5 (UniProt Q8TE73)
inactive: bafetinib -0.065 | [1] -0.084 | nilotinib -0.006 | [2] 0.015 | dasatinib 0.085 | [3] -0.015 | [4] 0 | [5] -0.06 | tipifarnib 0.267 | mubritinib 0.032 | [6] -0.029 | [8] -0.077 | [9] 0.016 | entinostat -0.037 | vorinostat -0.103 | citarinostat 0.047 | silmitasertib 0.001 | [10] 0.014 | [11] 0.029

FAM241A (UniProt Q8N8J7)
UniProt Q8N8J7, sequence (Q8N8J7 whole entry, looked up): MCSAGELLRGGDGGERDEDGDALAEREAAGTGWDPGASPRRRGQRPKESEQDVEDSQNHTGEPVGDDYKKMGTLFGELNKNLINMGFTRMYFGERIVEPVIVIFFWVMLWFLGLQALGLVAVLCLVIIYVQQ
inactive: bafetinib -0.143 | [1] -0.056 | nilotinib -0.027 | [2] 0.029 | dasatinib 0.02 | [3] -0.095 | [4] 0.046 | [5] 0.049 | tipifarnib 0.008 | mubritinib 0.028 | [7] -0.033 | [8] -0.032 | [9] -0.004 | vorinostat -0.005 | citarinostat -0.09 | silmitasertib 0.045 | [11] -0.058
active: [6] 0.661 | entinostat 0.424

EHD2 (UniProt Q9NZN4)
inactive: bafetinib -0.051 | [1] 0.008 | nilotinib -0.062 | [2] 0.01 | dasatinib -0.112 | [3] 0.003 | [4] 0.012 | [5] -0.031 | tipifarnib -0.028 | mubritinib -0.061 | [6] -0.034 | [7] -0.048 | [8] -0.072 | [9] -0.096 | entinostat 0.033 | vorinostat 0.055 | citarinostat 0.048 | silmitasertib 0.012 | [10] -0.04 | [11] -0.015

CYB561A3 isoform 2 (UniProt Q8NBI2)
UniProt Q8NBI2, sequence (Q8NBI2 whole entry, looked up): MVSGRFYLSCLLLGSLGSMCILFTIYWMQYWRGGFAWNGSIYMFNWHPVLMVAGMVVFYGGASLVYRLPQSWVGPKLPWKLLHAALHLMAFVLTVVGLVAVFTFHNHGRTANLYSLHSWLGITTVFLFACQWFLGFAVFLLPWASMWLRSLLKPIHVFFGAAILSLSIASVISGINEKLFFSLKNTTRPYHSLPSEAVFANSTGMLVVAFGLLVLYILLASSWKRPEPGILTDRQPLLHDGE
inactive: bafetinib 0.03 | [1] -0.223 | nilotinib 0.012 | [2] 0.065 | dasatinib 0.034 | [3] -0.029 | [4] 0.004 | [5] -0.044 | tipifarnib -0.087 | mubritinib -0.015 | [6] -0.019 | [7] -0.075 | [8] -0.066 | entinostat -0.004 | vorinostat -0.254 | citarinostat -0.081 | silmitasertib 0.04 | [11] 0.035

EIF4E2 (UniProt O60573)
UniProt O60573, sequence (O60573 whole entry, looked up): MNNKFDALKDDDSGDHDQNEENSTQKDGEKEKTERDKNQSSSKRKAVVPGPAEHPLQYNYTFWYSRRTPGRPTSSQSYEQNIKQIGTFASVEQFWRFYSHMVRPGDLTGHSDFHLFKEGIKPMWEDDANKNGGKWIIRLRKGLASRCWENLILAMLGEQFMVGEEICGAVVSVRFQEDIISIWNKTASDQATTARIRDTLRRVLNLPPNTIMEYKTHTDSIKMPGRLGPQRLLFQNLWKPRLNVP
inactive: bafetinib -0.055 | nilotinib -0.094 | [2] -0.052 | dasatinib -0.232 | [3] -0.004 | [4] 0.082 | [5] -0.059 | tipifarnib -0.127 | mubritinib 0.035 | [6] 0.054 | [7] -0.015 | [8] 0.085 | [9] -0.048 | entinostat 0.075 | citarinostat 0.245 | silmitasertib 0.019 | [10] 0.003 | [11] 0.079

DDX5 (UniProt P17844)
inactive: bafetinib 0.272 | [1] 0.018 | nilotinib 0.166 | [2] -0.092 | dasatinib -0.19 | [3] 0.076 | [4] 0.029 | [5] 0.046 | tipifarnib -0.155 | mubritinib 0.326 | [6] -0.139 | [7] -0.032 | [8] -0.21 | [9] -0.135 | entinostat 0.067 | vorinostat 0.073 | citarinostat 0.072 | silmitasertib -0.088 | [10] -0.158 | [11] -0.039

FAM122A (UniProt Q96E09)
UniProt Q96E09, sequence (Q96E09 whole entry, looked up): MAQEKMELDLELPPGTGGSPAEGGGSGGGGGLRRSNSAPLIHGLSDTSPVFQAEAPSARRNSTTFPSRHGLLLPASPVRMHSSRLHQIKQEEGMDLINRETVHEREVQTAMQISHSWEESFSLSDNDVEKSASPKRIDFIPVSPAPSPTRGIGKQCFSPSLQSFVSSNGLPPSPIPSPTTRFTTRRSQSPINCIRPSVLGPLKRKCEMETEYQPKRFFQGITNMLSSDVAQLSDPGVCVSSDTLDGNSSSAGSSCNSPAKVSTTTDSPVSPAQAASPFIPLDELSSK
inactive: bafetinib -0.096 | [1] -0.185 | nilotinib 0.027 | [2] -0.184 | dasatinib -0.054 | [3] 0.059 | [4] 0.024 | [5] 0.037 | tipifarnib -0.059 | mubritinib 0.009 | [6] -0.031 | [7] 0.076 | [8] -0.048 | [9] 0.023 | entinostat 0.143 | vorinostat 0.025 | citarinostat -0.009 | silmitasertib 0.005 | [10] -0.052 | [11] 0.062

DNAH10 (UniProt Q8IVF4)
inactive: bafetinib 0.062 | [1] -0.052 | nilotinib -0.092 | [2] 0.037 | dasatinib 0.093 | [3] 0.043 | [4] 0.102 | mubritinib 0.154 | [6] 0.057 | [8] -0.045 | [9] 0.026 | entinostat -0.041 | vorinostat 0.083 | citarinostat 0.242 | silmitasertib -0.101 | [10] -0.102 | [11] 0.172

FAM160A2 isoform 2 (UniProt Q8N612)
UniProt Q8N612, sequence (Q8N612 whole entry, looked up): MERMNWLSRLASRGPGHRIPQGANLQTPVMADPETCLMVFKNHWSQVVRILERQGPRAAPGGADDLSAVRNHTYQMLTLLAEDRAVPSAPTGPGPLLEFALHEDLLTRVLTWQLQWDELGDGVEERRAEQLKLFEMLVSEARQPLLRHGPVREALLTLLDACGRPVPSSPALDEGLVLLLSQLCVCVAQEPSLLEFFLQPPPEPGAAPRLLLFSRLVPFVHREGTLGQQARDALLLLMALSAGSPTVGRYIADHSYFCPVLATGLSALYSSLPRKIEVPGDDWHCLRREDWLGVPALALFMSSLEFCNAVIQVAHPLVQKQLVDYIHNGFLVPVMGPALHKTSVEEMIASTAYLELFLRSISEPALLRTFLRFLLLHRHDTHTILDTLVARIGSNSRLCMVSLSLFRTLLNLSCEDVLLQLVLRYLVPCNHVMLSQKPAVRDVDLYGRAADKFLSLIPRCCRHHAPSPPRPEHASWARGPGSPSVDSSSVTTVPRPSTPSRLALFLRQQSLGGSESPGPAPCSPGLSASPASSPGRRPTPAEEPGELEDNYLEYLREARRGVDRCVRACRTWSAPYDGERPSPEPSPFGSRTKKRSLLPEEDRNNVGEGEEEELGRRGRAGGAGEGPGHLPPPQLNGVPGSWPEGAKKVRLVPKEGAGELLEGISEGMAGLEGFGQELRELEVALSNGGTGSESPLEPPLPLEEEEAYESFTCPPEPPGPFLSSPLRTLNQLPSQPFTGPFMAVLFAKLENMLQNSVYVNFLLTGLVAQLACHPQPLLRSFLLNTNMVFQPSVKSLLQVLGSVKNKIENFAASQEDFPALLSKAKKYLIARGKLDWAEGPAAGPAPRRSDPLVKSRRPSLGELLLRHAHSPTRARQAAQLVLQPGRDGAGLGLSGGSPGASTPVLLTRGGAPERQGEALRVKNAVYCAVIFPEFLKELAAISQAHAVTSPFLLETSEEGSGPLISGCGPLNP
inactive: bafetinib -0.208 | [1] -0.145 | nilotinib -0.085 | [2] 0.192 | dasatinib -0.186 | [3] -0.101 | [4] -0.083 | [5] 0.046 | mubritinib 0.093 | [8] 0.158 | [9] -0.26 | vorinostat -0.009 | citarinostat -0.154 | silmitasertib 0.057 | [10] 0.026 | [11] 0.068

DOCK8 (UniProt Q8NF50)
inactive: bafetinib -0.076 | [1] -0.055 | nilotinib 0.069 | [2] -0.057 | dasatinib 0.052 | [3] -0.126 | [4] -0.14 | [5] -0.067 | mubritinib 0.021 | [6] -0.088 | [7] 0.073 | [8] 0.461 | [9] 0.036 | entinostat 0.079 | vorinostat 0.031 | citarinostat 0.064 | silmitasertib 0.254 | [10] -0.12 | [11] 0.07

DNM2 isoform 4 (UniProt P50570)
UniProt P50570, sequence (P50570 whole entry, looked up): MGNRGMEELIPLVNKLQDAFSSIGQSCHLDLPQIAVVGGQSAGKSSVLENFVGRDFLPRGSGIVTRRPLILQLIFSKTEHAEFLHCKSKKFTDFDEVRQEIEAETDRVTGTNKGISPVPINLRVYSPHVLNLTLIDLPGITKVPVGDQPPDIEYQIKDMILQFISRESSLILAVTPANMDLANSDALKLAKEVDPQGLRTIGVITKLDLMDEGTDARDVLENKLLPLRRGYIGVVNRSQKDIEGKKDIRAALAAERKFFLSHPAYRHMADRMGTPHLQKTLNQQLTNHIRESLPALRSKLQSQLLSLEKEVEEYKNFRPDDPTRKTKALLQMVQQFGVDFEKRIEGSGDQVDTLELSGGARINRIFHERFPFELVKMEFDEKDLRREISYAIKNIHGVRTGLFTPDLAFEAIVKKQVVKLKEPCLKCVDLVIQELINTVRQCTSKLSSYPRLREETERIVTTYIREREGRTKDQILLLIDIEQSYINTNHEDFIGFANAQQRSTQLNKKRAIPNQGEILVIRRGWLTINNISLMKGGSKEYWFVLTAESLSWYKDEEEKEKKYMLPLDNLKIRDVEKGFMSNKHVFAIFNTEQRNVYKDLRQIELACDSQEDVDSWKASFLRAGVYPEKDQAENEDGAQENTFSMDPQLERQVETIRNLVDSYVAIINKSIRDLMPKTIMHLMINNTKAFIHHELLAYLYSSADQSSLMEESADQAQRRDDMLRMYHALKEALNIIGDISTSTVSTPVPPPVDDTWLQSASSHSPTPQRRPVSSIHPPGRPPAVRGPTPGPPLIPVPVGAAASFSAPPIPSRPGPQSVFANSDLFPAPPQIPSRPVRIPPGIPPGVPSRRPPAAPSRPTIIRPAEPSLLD
inactive: bafetinib 0.154 | [1] 0.062 | nilotinib -0.006 | [2] 0.047 | dasatinib -0.007 | [3] -0.047 | [4] 0.006 | [5] 0.005 | mubritinib 0.108 | [6] -0.033 | [8] -0.318 | entinostat 0.342 | vorinostat -0.068 | citarinostat -0.113 | silmitasertib 0.116 | [10] 0.19 | [11] 0.06

FAM118B (UniProt Q9BPY3)
UniProt Q9BPY3, sequence (Q9BPY3 whole entry, looked up): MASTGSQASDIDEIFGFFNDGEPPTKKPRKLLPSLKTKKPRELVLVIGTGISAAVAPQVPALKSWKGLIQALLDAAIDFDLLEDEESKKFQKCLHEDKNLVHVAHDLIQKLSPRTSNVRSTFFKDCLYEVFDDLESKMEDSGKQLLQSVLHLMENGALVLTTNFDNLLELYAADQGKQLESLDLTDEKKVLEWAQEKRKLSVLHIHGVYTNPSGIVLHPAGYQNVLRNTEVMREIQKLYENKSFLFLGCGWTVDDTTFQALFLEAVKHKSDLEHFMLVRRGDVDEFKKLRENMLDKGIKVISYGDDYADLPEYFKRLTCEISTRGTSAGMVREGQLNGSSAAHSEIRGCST
active: [8] -0.381
inactive: bafetinib -0.083 | [1] 0.028 | nilotinib -0.114 | [2] -0.106 | [3] 0.022 | [4] 0.014 | [5] 0.02 | tipifarnib -0.083 | mubritinib 0.015 | [6] -0.034 | [7] -0.118 | [9] -0.027 | entinostat 0.047 | vorinostat 0.064 | citarinostat 0.052 | silmitasertib -0.082 | [10] -0.13 | [11] -0.078

FAM207A (UniProt Q9NSI2)
UniProt Q9NSI2, sequence (Q9NSI2 whole entry, looked up): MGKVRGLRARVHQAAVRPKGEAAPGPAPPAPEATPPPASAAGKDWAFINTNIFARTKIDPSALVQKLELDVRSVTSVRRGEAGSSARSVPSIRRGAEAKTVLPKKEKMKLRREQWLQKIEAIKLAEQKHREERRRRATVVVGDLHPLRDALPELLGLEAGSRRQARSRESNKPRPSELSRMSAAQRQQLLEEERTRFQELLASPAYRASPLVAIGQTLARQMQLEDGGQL
inactive: bafetinib 0.002 | [1] 0.076 | nilotinib -0.071 | [2] -0.087 | dasatinib 0.006 | [3] -0.059 | [5] -0.127 | tipifarnib 0.003 | mubritinib -0.238 | [6] -0.005 | [7] 0.076 | [8] -0.165 | [9] -0.042 | entinostat 0.052 | vorinostat 0.015 | citarinostat 0.106 | silmitasertib 0.356 | [10] 0.099 | [11] -0.117

EIF2AK1 (UniProt Q9BQI3)
inactive: bafetinib -0.162 | [1] 0.171 | dasatinib -0.068 | [4] 0.19 | [5] 0 | tipifarnib -0.035 | mubritinib -0.025 | [6] -0.034 | [7] 0.018 | [8] -0.023 | [9] 0.001 | entinostat 0.129 | vorinostat -0.058 | silmitasertib 0 | [10] 0.133
